In PubChem BioAssay:
“And” between values parts separate entries of the source, which are not always exact repeats. Identical values can stand only once. Results filed as inconclusive are left out. The source made the active and inactive calls.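 The calls were made as follows, unless noted: active = normalized viability below 100% at a tested concentration; inactive = the rest.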

Experiments:
[1] = circadian clock period modulators, cell-based, LOPAC library, luminescence reporter (AID 2774; call rule not given here;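 also: values are relative to mean of DMSO wells on each plate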); conditions: circadian reporter cells, at 7 µM, actives lie on both sides
[2] = liver-stage malaria parasite growth inhibition, primary screen, cell-based, HepG2, luciferase luminescence, HepG2 viability (AID 624349; in the data active = parasite load remaining mostly below about 12%, no sharp cut-off; inactive = mostly above about 10%;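 also: 100% = mean of DMSO negative control wells on the same plate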); conditions: P. berghei liver stage in HepG2, luciferase luminescence, concentration not given here; parasite load remaining: stronger effect = lower value; viability: measured here: HepG2 viability without parasites
[3] = system: Hepatitis C virus NS3 helicase; experiment: HCV NS3 helicase inhibitors, primary screen, biochemical, fluorescence polarization, LOPAC1280 library (AID 687035; in the data active = inhibition above about 37%); conditions: Purified HCV NS3 helicase, Cy5-dT15 ssDNA binding fluorescence polarization; stronger effect = higher value; concentration not given here
[4] = Cy5 fluorescence quenching or enhancement artefacts, artefact control for HCV NS3 helicase inhibitor project, biochemical, LOPAC1280 (AID 687037; call rule not given here); conditions: Cy5-DNA-NS3h complex fluorescence interference counterscreen
[5] = system: Aerobactin synthetase IucA (Klebsiella pneumoniae); experiment: IucA aerobactin synthetase inhibitors, biochemical, Tocris library, absorbance (AID 1345561; call rule not given here;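 also: 100% = enzyme without compound and 0% = no enzyme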); conditions: purified IucA enzyme assay, absorbance (OD) read-out; stronger effect = lower value;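 tested at 8 µM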
[6] = viability loss in pontine glioma line – cell-based, SU-DIPG-XXV, MIPE5.0, CellTiter-Glo, qHTS, dose response (AID 1347065; cut-off not given, nearly all actives have AC50 up to about 26 µM;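 also: cells exposed to compound for 48 hours before ATP readout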); conditions: CellTiter-Glo ATP luminescence
[7] = JHH-DIPG-1 glioma cell viability, MIPE5.0 library, CellTiter-Glo luminescence, qHTS (AID 1347067; cut-off not given, nearly all actives have AC50 up to about 26 µM;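 also: cells exposed to compound for 48 hours before readout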); conditions: JHH-DIPG-1 glioma viability, CellTiter-Glo ATP luminescence
[8] = sensitizers of A549 cells to miR-34 induction, primary screen, imaging, A549 dox-inducible miR-34, nuclei and caspase counts (AID 1347080;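 active = compounds whose cell count with miR-34 switched on is under 0.7 times the count with it off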); conditions: A549 miR-34 inducible, Hoechst nuclei count, 48 h
[9] = phospholipid biosynthesis inhibitors in animal cells, primary screen, cell-based, LOPAC library, screen 4 (AID 1347384; call rule not given here); conditions: phospholipid biosynthesis inhibition screen, at 10 µM
[10] = survival rescue of mitochondrial mutant cells in low glucose, primary screen, MELAS cybrids, Rieske KO mouse fibroblasts, CellTiter-Glo (AID 1508586;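 active = mean z-score across replicates of 1.96 or higher in either the MELAS or the Rieske mutant cell line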;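 also: z relative to plate mean and SD of compound and empty wells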)
[11] = viability rescue of complex I mutant cybrids, primary screen, cell-based, galactose medium, ATP luminescence (AID 1645843;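 active = z-score of at least 1.8 in each of two replicates, scored against plate mean and spread of sample wells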;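 also: positive z means more ATP and so rescue of galactose-driven cybrid death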); conditions: complex I mutant cybrid cells, 72 h, stronger effect = higher value
[12] = growth inhibition of DIPG glioma cells, dose response, cell-based, SU-DIPG-XIII, MIPE4.0, CellTiter-Glo, qHTS (AID 1347061; cut-off not given, nearly all actives have AC50 up to about 37 µM;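 also: cells exposed to compound for 48 hours before readout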); conditions: SU-DIPG-XIII viability, CellTiter-Glo ATP luminescence
[13] = growth inhibition of DIPG glioma cells, dose response, cell-based, JHH-DIPG-1, MIPE4.0, CellTiter-Glo, qHTS (AID 1347062; cut-off not given, nearly all actives have AC50 up to about 27 µM); conditions: JHH-DIPG-1 viability, CellTiter-Glo ATP luminescence
[14] = SU-DIPG-VI glioma cell viability, MIPE4.0 library, CellTiter-Glo luminescence, qHTS (AID 1347066; cut-off not given, nearly all actives have AC50 up to about 30 µM;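 also: cells exposed to compound for 48 hours before readout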); conditions: CellTiter-Glo ATP luminescence
[15] = SU-DIPG-XXV glioma cell viability, MIPE5.0 library, qHTS (AID 1347068; cut-off not given, nearly all actives have IC50 up to about 30 µM;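 also: cells exposed to compound for 48 hours before viability readout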)
[16] = modifiers of HSF1 nuclear foci, imaging, Selleck Cancer Library (AID 1347162; in the data active = plate-normalised HSF1 focus index below about 0.46); conditions: human cells, at 10 µM; SSMD: measured here: HSF1 foci SSMD mean; cell count: measured here: cell number; plate-normalised HSF1 focus index: stronger effect = lower value
[17] = ovarian cancer cell viability with rucaparib, profiling panel, oncology-focused library, rucaparib conditional (AID 1508598); conditions: patient-derived ovarian cancer cells, CellTiter-Glo viability, 144 h, stronger effect = lower value
[18] = stronger effect = lower value, cell number ratio, induced over uninduced
[19] = measured here: relative caspase fold change +Dox/-Dox
[20] = measured here: total cells with miR-34 induction, stronger effect = lower value
[21] = measured here: total cells without miR-34 induction

CC(C)N(CCC(=O)c1ccc2ccccc2c1)Cc1ccccc1
period change [1]: 0 h (inactive)
parasite load remaining [2]: 28.5% (inactive)
viability [2]: 88.8%
inhibition [3]: -3% (inactive)
fluorescence ratio (interference) [4]: 0.9 (inactive)
remaining activity [5]: 113% (inactive)
AC50 [6]: 6.61 µM (active)
AC50 [7]: 4.17 µM (active)
fold change [8, 18]: 1.13 (inactive) and 0.795 (inactive) and 0.953 (inactive)
fold change [8, 19]: 1 and 0.533 and 0.643
cell count [8, 20]: 10100 and 6810 and 7420
cell count [8, 21]: 8940 and 8570 and 7790
outcome [9]: inactive
z-score ([10]; MELAS cybrid survival, CellTiter-Glo 48 h, stronger effect = higher value): -0.331 (inactive)
z-score ([10]; Rieske KO mouse fibroblast survival, CellTiter-Glo 72 h): -0.0503
z-score [11]: -1.29 (inactive) and -0.82 (inactive)

FC(F)(F)c1ccc(/C=C/c2nc(COc3ccc(CCCCn4ccnn4)cc3)co2)cc1
remaining activity [5]: 112% (inactive)
outcome [12]: inactive
outcome [13]: inactive
outcome [14]: inactive
fold change [8, 18]: 1.08 (inactive)
fold change [8, 19]: 2.06
cell count [8, 20]: 4070
cell count [8, 21]: 3770
z-score [11]: -0.935 (inactive)

Cc1ccccc1C(=O)c1ccc(Nc2ccc(Br)cc2N)cc1Cl
parasite load remaining [2]: 40.9% (inactive)
viability [2]: 76.7%
remaining activity [5]: 120% (inactive)
outcome [12]: inactive
AC50 [6]: 18.6 µM (active)
AC50 [7]: 23.5 µM (active)
IC50 [15]: 23.5 µM (active)
fold change [8, 18]: 0.938 (inactive)
fold change [8, 19]: 1.33
cell count [8, 20]: 6770
cell count [8, 21]: 7220
z-score [11]: -0.695 (inactive)

CC(C)c1onc(-c2c(Cl)cccc2Cl)c1COc1ccc(/C=C/c2cccc(C(=O)O)c2)c(Cl)c1
remaining activity [5]: 99.1% (inactive)
outcome [12]: inactive
outcome [13]: inactive
fold change [8, 18]: 0.989 (inactive)
fold change [8, 19]: 1.32
cell count [8, 20]: 5590
cell count [8, 21]: 5650
SSMD [16]: 2.06
cell count [16]: 6870
plate-normalised HSF1 focus index [16]: 1.11 (inactive)
viability ([17]; at 0.000305 µM, OCI-C5x cells, with rucaparib 10 µM, 100% = cells with rucaparib alone): 95.7% (active)
viability ([17]; at 0.000305 µM, OCI-C5x cells, without rucaparib): 107% (inactive)
viability ([17]; at 0.000305 µM, OCI-P5x cells, with rucaparib 20 µM, 100% = cells with rucaparib alone): 90.8% (active)
viability ([17]; at 0.000305 µM, OCI-P5x cells, without rucaparib): 87.3% (active)
viability ([17]; at 0.00122 µM, OCI-C5x cells, with rucaparib 10 µM, 100% = cells with rucaparib alone): 107% (inactive)
viability ([17]; at 0.00122 µM, OCI-C5x cells, without rucaparib): 97.6% (active)
viability ([17]; at 0.00122 µM, OCI-P5x cells, with rucaparib 20 µM, 100% = cells with rucaparib alone): 99.3% (active)
viability ([17]; at 0.00122 µM, OCI-P5x cells, without rucaparib): 89.4% (active)
viability ([17]; at 0.00488 µM, OCI-C5x cells, with rucaparib 10 µM, 100% = cells with rucaparib alone): 103% (inactive)
viability ([17]; at 0.00488 µM, OCI-C5x cells, without rucaparib): 97.6% (active)
viability ([17]; at 0.00488 µM, OCI-P5x cells, with rucaparib 20 µM, 100% = cells with rucaparib alone): 102% (inactive)
viability ([17]; at 0.00488 µM, OCI-P5x cells, without rucaparib): 91.9% (active)
viability ([17]; at 0.0195 µM, OCI-C5x cells, with rucaparib 10 µM, 100% = cells with rucaparib alone): 101% (inactive)
viability ([17]; at 0.0195 µM, OCI-C5x cells, without rucaparib): 98.1% (active)
viability ([17]; at 0.0195 µM, OCI-P5x cells, with rucaparib 20 µM, 100% = cells with rucaparib alone): 100% (inactive)
viability ([17]; at 0.0195 µM, OCI-P5x cells, without rucaparib): 98.8% (active)
viability ([17]; at 0.0781 µM, OCI-C5x cells, with rucaparib 10 µM, 100% = cells with rucaparib alone): 99.7% (active)
viability ([17]; at 0.0781 µM, OCI-C5x cells, without rucaparib): 105% (inactive)
viability ([17]; at 0.0781 µM, OCI-P5x cells, with rucaparib 20 µM, 100% = cells with rucaparib alone): 104% (inactive)
viability ([17]; at 0.0781 µM, OCI-P5x cells, without rucaparib): 97.9% (active)
viability ([17]; at 0.313 µM, OCI-C5x cells, with rucaparib 10 µM, 100% = cells with rucaparib alone): 97.6% (active)
viability ([17]; at 0.313 µM, OCI-C5x cells, without rucaparib): 97.8% (active)
viability ([17]; at 0.313 µM, OCI-P5x cells, with rucaparib 20 µM, 100% = cells with rucaparib alone): 106% (inactive)
viability ([17]; at 0.313 µM, OCI-P5x cells, without rucaparib): 100% (inactive)
viability ([17]; at 1.25 µM, OCI-C5x cells, with rucaparib 10 µM, 100% = cells with rucaparib alone): 102% (inactive)
viability ([17]; at 1.25 µM, OCI-C5x cells, without rucaparib): 97.1% (active)
viability ([17]; at 1.25 µM, OCI-P5x cells, with rucaparib 20 µM, 100% = cells with rucaparib alone): 103% (inactive)
viability ([17]; at 1.25 µM, OCI-P5x cells, without rucaparib): 101% (inactive)
viability ([17]; at 5 µM, OCI-C5x cells, with rucaparib 10 µM, 100% = cells with rucaparib alone): 76.1% (active)
viability ([17]; at 5 µM, OCI-C5x cells, without rucaparib): 89.5% (active)
viability ([17]; at 5 µM, OCI-P5x cells, with rucaparib 20 µM, 100% = cells with rucaparib alone): 99.6% (active)
viability ([17]; at 5 µM, OCI-P5x cells, without rucaparib): 98.8% (active)
z-score [11]: -0.665 (inactive)
